The results in this text go back to PubChem BioAssay AID652048 (National Center for Advancing Translational Sciences (NCATS), 2013).

SMILES strings stand for the structures. Values joined by “and” are separate entries in the source; they are usually repeats but may differ in a detail not shown here. Identical values can stand only once. In all, about 410,000 compounds went through this assay and about 2,400 (0.59%) were called active. Rule as the data show it: active = max activation above about 30%; inactive = the rest. Many of the other results were omitted from the sample, so actives are more common in it than they were.

Sequence of D(3) dopamine receptor (Homo sapiens) (P35462 whole entry, looked up): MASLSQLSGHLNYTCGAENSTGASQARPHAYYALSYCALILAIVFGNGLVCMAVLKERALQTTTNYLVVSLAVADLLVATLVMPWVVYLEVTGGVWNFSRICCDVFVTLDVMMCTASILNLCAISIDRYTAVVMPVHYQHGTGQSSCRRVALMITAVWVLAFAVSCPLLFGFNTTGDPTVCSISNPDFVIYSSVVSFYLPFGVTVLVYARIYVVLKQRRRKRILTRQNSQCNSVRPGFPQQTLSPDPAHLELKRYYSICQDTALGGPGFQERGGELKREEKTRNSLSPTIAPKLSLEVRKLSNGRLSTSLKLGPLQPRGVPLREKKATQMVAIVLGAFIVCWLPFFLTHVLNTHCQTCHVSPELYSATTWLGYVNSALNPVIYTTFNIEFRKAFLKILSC

The experiment has as its target D(3) dopamine receptor (Homo sapiens) (UniProt P35462). As to the kind of experiment: qHTS of D3 Dopamine Receptor Agonist: qHTS. Also: 0% is about no effect. The following applies: D3R DiscoveRx beta-arrestin cells, luminescence, 90 min; active compounds read high. The source says:
D3 DARs represent a very important target for the treatment of several neuropsychiatric disorders. Indeed, one of the most promising therapeutic applications for the D3 DAR is in the area of addiction and related disorders. […] These findings have been observed with a number of addictive substances including cocaine, amphetamine, nicotine, and alcohol. […] Antagonism of the D3 DAR may also be therapeutic in the treatment of schizophrenia or psychosis. […] Since the D3 DAR is expressed in areas of the CNS associated with the control of mood and emotion, it has been hypothesized that selective antagonism of the D3 DAR may be effective in treating psychosis without inducing the motor side effects typically seen with D2 DAR antagonists.
This part of the project aims to discover novel agonist.
NIH Chemical Genomics Center [NCGC]
NIH Molecular Libraries Probe Centers Network [MLPCN]
Assay Submitter (PI): David Sibley, NINDS
Freshly passaged cells are plated in 1536 well white, solid bottom plates at a density of 1500 cells/well in 3microl of complete media. After an overnight incubation at 37 degrees C in 5% CO2, cells are loaded with 23nl of test compound from the compound library (as well as dopamine controls) using a 1536 pintool and incubated at 37 degrees C for 90 minutes. Two microliters of DiscoveRx reagent is then added to all cells, and they are incubated for an additional 30 - 60 minutes at room temperature. Following incubation, luminescence is measured on a ViewLux CCD-based luminometer reader using a 20 sec exposure time.
For `O=c1[nH]c(CN2CC=C(c3ccccc3)CC2)nc2scc(-c3cccs3)c12`, the max activation is 53.9% (active). On to `COc1cc(C[C@H](C)N)c(OC)cc1Br`, for which the max activation is -14.5% (inactive). Turning to `COC12CC[C@@]3(C[C@@H]1C(C)(O)C(C)(C)C)[C@H]1Cc4ccc(O)c5c4[C@@]3(CCN1CC1CC1)[C@H]2O5` (stereo not given in full), the max activation was 6.77% (inactive). Turning to `O=S(=O)(O)C(F)(F)C(F)(F)C(F)(F)C(F)(F)F`, the max activation was -6.51% (inactive). As for `C#C[C@]1(OC(=O)CCCCCC)CC[C@H]2[C@@H]3CCC4=CC(=O)CC[C@@H]4[C@H]3CC[C@@]21C`, the max activation was 26.4% (inactive). As to `O=P1(N(CCCl)CCCl)NC(OO)CCO1` (stereo not given), the max activation is 1.75% (inactive). With `COC1C(O)C(C)OC(OC2CCC3(C=O)C(CCC4C3CCC3(C)C(C5=CC(=O)OC5)CCC43O)C2)C1O` (stereo not given) the figure was 1.37% (inactive); with `C[C@]12CC[C@H](O)C[C@H]1CC[C@@H]1C2CC[C@]2(C)[C@@H](C3=CC(=O)OC3)[C@@H](O)C[C@]12O` (stereo not given in full), 51.5% (active). With `CCCCC1C(=O)NC(=O)N(C2CCCCC2)C1=O` (stereo not given) the figure was -3.28% (inactive); with `O=C1C[C@@H]2OCC=C3CN4CC[C@]56c7ccccc7N1[C@H]5[C@H]2[C@H]3C[C@H]46` (tested in a mixture with another compound), 11.4% (inactive) and 8.18% (inactive).
